Several values for one entry are separate records, joined by “and”; a condition that tells them apart may be missing. Equal values may be shown once. Results filed as inconclusive are left out. Entries that show only a call come without a potency. Activity calls are given as the source filed them. The call rests on the fitted dose curve.
experiment: qHTS assay for small molecules that induce genotoxicity in human embryonic kidney cells expressing luciferase-tagged ATAD5 - cell viability (AID 651634); details: HEK293T ATAD5-luc cells viability, CellTiter-Fluor, 15.5 h; series mostly up to 83.3 µM; further: nearly all actives have a fitted effect of over 25% in size
Source text: National Center for Advancing Translational Sciences [NCATS]
NIH Chemical Genomics Center [NCGC]
U.S. Environmental Protection Agency [EPA]
National Institutes of Environmental Health Sciences [NIEHS]
National Toxicology Program [NTP]
U.S. Food and Drug Administration [FDA]
Enhanced Level of Genome Instability Gene 1 (ELG1; human ATAD5) protein levels increase in response to various types of DNA damage. Using a luciferase reporter-gene tagged with ElG1, a cell-based assay [developed by Kyungjae Myung, NHGRI, NIH] was used to measure the induction of ATAD5 in human embryonic kidney cells (HEK293T). So, increase in luciferase activity can be used to identify the compounds that cause genetic stress. In addition to genotoxicity, these cells were also used to test for cytotoxicity by measuring the protease activity within live cells.
Tox21 Assay Protocol Summary:
For cytotoxicity screening, 2,000 cells in 5 uL/well were dispensed into white, solid-bottom 1536-well plates using a Multidrop Combi (Thermo Scientific) dispenser. Following transfer of 23 nL compound or DMSO vehicle by a pin tool, the plates were incubated 15.5 hr at 37C and 5% CO2. 1 ul CellTiter-Fluor reagent (Promega, Madison, WI) was then added to each plate and following 30 min incubation at 37C, fluorescence intensity was quantified on a ViewLux CCD-based plate reader.
Potency means the concentration at half of the fitted maximal effect.

SMILES | Potency
CC(=O)[C@]1(O)Cc2c(O)c3c(c(O)c2[C@@H](O[C@H]2C[C@H](N)[C@H](O)[C@H](C)O2)C1)C(=O)c1ccccc1C3=O | 15 µM (active)
CN1CC[C@H](c2c(O)cc(O)c3c(=O)cc(-c4ccccc4Cl)oc23)[C@H](O)C1 | inactive
CC(C)c1ccc2sc3ccccc3c(=O)c2c1 | inactive
COC(=O)C[C@](O)(CCCC(C)(C)O)C(=O)O[C@@H]1C(OC)=CC23CCCN2CCc2cc4c(cc2[C@H]13)OCO4 (stereo not given in full) | 26.6 nM (active) and 23.7 nM (active)
O=C(O)c1cc(O)c2c(c1)[C@H]([C@H]1c3cc(C(=O)O)cc(O)c3C(=O)c3c(O[C@@H]4O[C@H](CO)[C@@H](O)[C@H](O)[C@H]4O)cccc31)c1cccc(O[C@@H]3O[C@H](CO)[C@@H](O)[C@H](O)[C@H]3O)c1C2=O | inactive
CC(Cc1ccc(O)c(O)c1)C(C)Cc1ccc(O)c(O)c1 (stereo not given) | inactive
NCCO/C=C/[C@H](N)C(=O)O | inactive
Cc1c(N)nc([C@H](CC(N)=O)NC[C@H](N)C(N)=O)nc1C(=O)N[C@H](C(=O)N[C@H](C)[C@@H](O)[C@H](C)C(=O)N[C@H](C(=O)NCCc1nc(-c2nc(C(=O)NCCCCN=C(N)N)cs2)cs1)[C@@H](C)O)[C@@H](O[C@@H]1O[C@@H](CO)[C@@H](O)[C@H](O)[C@@H]1O[C@H]1O[C@H](CO)[C@@H](O)[C@H](OC(N)=O)[C@@H]1O)c1cnc[nH]1 | inactive
O=C1C2CC3CC1CC(O)(C3)C2 | inactive
Cc1ccc(Cl)c(N)c1Cl | inactive
O=C(O)Cc1nn(Cc2ccc(Br)cc2F)c(=O)c2ccccc12 | inactive
C=CCN1C(=O)C(CC(C)C)NC1=S (stereo not given) | inactive
CCCOC(=O)c1ccccc1O | inactive
CC[C@H]1OC(=O)C[C@@H](O)[C@H](C)[C@@H](O[C@@H]2O[C@H](C)[C@@H](O[C@H]3C[C@@](C)(O)[C@@H](O)[C@H](C)O3)[C@H](N(C)C)[C@H]2O)[C@@H](CC=O)C[C@@H](C)C(=O)/C=C/C(C)=C/[C@@H]1CO[C@@H]1O[C@H](C)[C@@H](O)[C@@H](OC)[C@H]1OC | inactive
O=C(O)c1ccc(NC2OC[C@@H](O)[C@H](O)[C@H]2O)cc1 (stereo not given in full) | inactive
Cc1ccc(C(C)(C)c2ccc(C)cc2)cc1 | inactive
Cc1cc(C(=O)NCCc2ccc(S(=O)(=O)NC(=O)NN3CCCCCC3)cc2)no1 | inactive
NCCCC[C@H](NC(=O)[C@@H]1CCCN1C(=O)[C@@H]1CSSC[C@H](N)C(=O)N[C@@H](Cc2ccc(O)cc2)C(=O)N[C@@H](Cc2ccccc2)C(=O)N[C@@H](CCC(N)=O)C(=O)N[C@@H](CC(N)=O)C(=O)N1)C(=O)NCC(N)=O | inactive
C[C@@H]1C(=O)NC2=Nc3cccc(Cl)c3CN21 | inactive
O=C(O)c1cc(=O)c2c3nc4ccccc4oc-3cc(=O)c2[nH]1 | inactive

SMILES | Potency
COc1c(O)cc2c(c1O)[C@@H]1O[C@H](CO)[C@@H](O)[C@H](O)[C@H]1OC2=O | inactive
CC1CCCC(C)N1NC(=O)c1ccc(Cl)c(S(N)(=O)=O)c1 (stereo not given) | inactive
COc1cc2c(c(OC)c1OC)-c1c(cc3c(c1OC)OCO3)C[C@@H](C)[C@](C)(O)C2 | inactive
CC(=O)OCC1=C(C(=O)O)N2C(=O)[C@@H](NC(=O)Cc3ccccc3)[C@H]2SC1 | inactive
COC1=C(OC)C(=O)C(C/C=C(\C)CC/C=C(\C)CC/C=C(\C)CC/C=C(\C)CC/C=C(\C)CC/C=C(\C)CC/C=C(\C)CC/C=C(\C)CC/C=C(\C)CCC=C(C)C)=C(C)C1=O | inactive
COc1cc([C@@H]2c3cc4c(cc3[C@@H](O[C@@H]3O[C@@H]5CO[C@@H](C)O[C@H]5[C@H](O)[C@H]3O)[C@H]3COC(=O)[C@H]23)OCO4)cc(OC)c1O | inactive
Cc1cc(-c2ccc(N=Nc3ccc4c(S(=O)(=O)O)cc(S(=O)(=O)O)c(N)c4c3O)c(C)c2)ccc1N=Nc1ccc2c(S(=O)(=O)O)cc(S(=O)(=O)O)c(N)c2c1O | 13.3 µM (active)
CCN(CC)CCNC(=O)c1ccc(NS(C)(=O)=O)cc1 | inactive
CC(C)c1ncc([N+](=O)[O-])n1C | inactive
O=C1CCCCCCCCCCCCCC1 | inactive
CC[C@H]1OC(=O)C[C@@H](O)[C@H](C)[C@@H](O[C@@H]2O[C@H](C)[C@@H](O)[C@H](N(C)C)[C@H]2O)[C@@H](CCN2C[C@H](C)C[C@H](C)C2)C[C@@H](C)C(=O)/C=C/C(C)=C/[C@@H]1CO[C@@H]1O[C@H](C)[C@@H](O)[C@@H](OC)[C@H]1OC | inactive
CC[C@H]1OC(=O)[C@H](C)C(=O)[C@H](C)[C@@H](O[C@@H]2O[C@H](C)C[C@H](N(C)C)[C@H]2O)[C@](C)(OC)C[C@@H](C)C(=O)[C@H](C)[C@H]2N(CCCCn3cnc(-c4cccnc4)c3)C(=O)O[C@]12C | inactive
COc1cccc2c1[C@@H]1CN(CCCCn3c(=O)[nH]c4c(sc5ncc(-c6ccccc6)nc54)c3=O)C[C@@H]1CO2 | 26.6 µM (active)
CCC[C@@H]1C[C@@H](C(=O)N[C@@H]([C@H]2O[C@H](SC)[C@H](OP(=O)(O)O)[C@@H](O)[C@H]2O)[C@H](C)Cl)N(C)C1 | inactive
CC(=O)Nc1ccc(OC(C)=O)cc1 | inactive
CC(C)COC(=O)OCN1C(=O)CN(CCN2CC(=O)N(COC(=O)OCC(C)C)C(=O)C2)CC1=O | inactive
CC(C)NCC1CCc2cc(CO)c([N+](=O)[O-])cc2N1 (stereo not given) | inactive
CCCCCCCCCC(=O)NO | inactive
Cc1ccc2nc(-c3ccc(N)cc3)sc2c1S(=O)(=O)O | inactive
CSCCC(N)C(=O)O (stereo not given) | inactive

— PubChem BioAssay (Tox21)
